Bioassay records as filed in PubChem BioAssay.
Hits are enriched below; roughly 8.3% of the tested compounds scored in any of these assays.
MARV entry inh: qHTS for inhibitors of binding or entry into cells for Marburg Virus | Potency, µM (titrated, usually from 37.8 µM), hits mostly inhibitors | hit rate 1.8% among 300,000 | Marburg virus pseudotyped entry inhibition, cell reporter | AID 540276, 2011; calls by dose curve; tested in HEK293 cells
LASV entry inh: qHTS for Inhibitors of binding or entry into cells for Lassa Virus; Lassa virus pseudotype entry inhibition, cell reporter; Potency, µM (top dose mostly 37.9 µM), actives largely listed as inhibitors; hit rate 1.2% among 300,000; AID 540256, 2011; calls by dose curve; tested in HEK293 cells; note: nearly all actives have a fitted effect of over 50% in size
FMDV antiviral: High Throughput Screening for Foot and Mouth Disease Virus Antivirals | FMDV antiviral cell-based qHTS | Potency, µM (top dose mostly 57.9 µM), actives largely listed as inhibitors | hit rate 1.2% among 410,000; calls by dose curve; tested in HEK293T cells; note: read-out not given here; nearly all actives have a fitted effect of over 45% in size
HCV inh: qHTS Assay for Inhibitors of Hepatitis C Virus (HCV) | Huh7.5.1 HCVcc-Cre infection, luciferase reporter, 44 h | Potency, µM (top dose mostly 41.8 µM), hits mostly inhibitors | hit rate 3.4% among 340,000
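Antiviral activity was scored by luciferase reporter output from cells infected with HCVcc-Cre (~0.5 moi) in presence of compound, 44 h infection period, cells seeded 1,000/well 4 h prior.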
HCMV inh: qHTS Assay for inhibitors of the human cytomegalovirus (HCMV). HFF cells, HCMV-luciferase reporter, 72 h; stronger effect = lower value. activity change, negative = inhibition, % at 57.5 µM. hit rate 4.5% among 410,000; in the data active = activity change below about -60%; inconclusive = no clear call, values can overlap the other calls; inactive = above about -39%
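Luciferase read-out from HCMV-luciferase-infected HFFs (MOI 1 PFU/cell) 72 h post infection at 37C; compounds added after 16 h cell attachment; activity normalized between buffer-only basal and Salinomycin (10uM) inhibitor controls.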
FBPA Giardia inh: qHTS Assay for Inhibitors of Fructose-1,6-bisphosphate Aldolase from Giardia Lamblia; A8B2U2; purified Giardia FBPA; hit rate 0.71% among 290,000; Potency, µM (titrated, usually from 59.6 µM), actives largely listed as inhibitors; note: nearly all actives have a fitted effect of over 55% in size
Target sequence (A8B2U2 whole entry, looked up): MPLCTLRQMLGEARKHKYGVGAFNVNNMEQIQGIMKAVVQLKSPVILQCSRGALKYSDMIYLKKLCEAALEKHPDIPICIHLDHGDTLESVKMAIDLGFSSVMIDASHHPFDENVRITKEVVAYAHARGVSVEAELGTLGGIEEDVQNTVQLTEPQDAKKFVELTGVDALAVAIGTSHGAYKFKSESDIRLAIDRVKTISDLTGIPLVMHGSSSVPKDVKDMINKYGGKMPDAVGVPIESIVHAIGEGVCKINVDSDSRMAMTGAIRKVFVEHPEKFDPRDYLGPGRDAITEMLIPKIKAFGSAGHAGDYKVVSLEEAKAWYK
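Giardia FBPA (40 nM reagent) was preincubated 10 min at RT with compound (up to 57.5 uM final), then substrate plus GAPDH/TPI/NAD/arsenate coupling system with diaphorase/resazurin was added; resorufin fluorescence (525/598 nm) was read after 20 min.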
A number is an active result; n = inactive; u = inconclusive; x = no result given; + = active, no number. Unless noted, calls come from the whole dose curve; as a rule, active = well fitted curve in the direction sought with a large enough effect; inconclusive = small, poorly fitted or top-dose-only effect, or another doubt; inactive = no such curve, though single readings can be large; an effect the other way counts as inactive or inconclusive.

SMILES	MARV entry inh	LASV entry inh	FMDV antiviral	HCV inh	HCMV inh	FBPA Giardia inh
COc1ccc2cc(CO)c3cc(OC)c(OC)cc3c2c1	x	x	n	12.6µM	n	x
C/C(=N/NC(=O)c1cccs1)c1ccc(NC(=O)COc2ccc(Cl)cc2)cc1	u	10µM	n	u	n	n
CC[C@H](C)[C@H](NC(=O)[C@@H]1CCCN1C(=O)[C@H](Cc1cnc[nH]1)NC(=O)[C@@H](NC(=O)[C@H](Cc1ccc(O)cc1)NC(=O)[C@@H](NC(=O)[C@H](CCCN=C(N)N)NC(=O)CNC)C(C)C)[C@@H](C)CC)C(=O)O	x	x	x	x	x	n
COc1ccc(Oc2ccccc2C#N)cc1	u	n	n	u	u	n
Cc1ccc(-c2nc3c4ccccc4ccn3c2Cc2cccc(F)c2)cc1	x	x	x	x	n	x
CC(C)c1ccc(C(=O)NCc2ccc(Cl)cc2)cc1	u	n	n	n	n	n
O=C(Nc1ccc2c(c1)nc1n2CCN(Cc2ccccc2)C1)NC1CCCCC1	n	n	n	n	n	u
COc1cccc(C2C(C(=O)Nc3ccccc3OC)=C(C)Nc3nc4ccccc4n32)c1 (centres undefined)	n	n	u	x	n	x
CC1(C)CC(=O)c2cc(OCC(=O)NCCCN3CCN(c4ccc(F)cc4)CC3)ccc2O1	23.1µM	u	u	10µM	u	n
CC(=O)Nc1ccccc1NC(=O)c1ccc(C)cc1C	u	n	n	n	-63	n
CC(C)(C)OC(=O)N1CCC(c2c(C(=O)N3CCC(c4ccccc4)C3)cnn2-c2cccc(Cl)c2)CC1 (centres undefined)	x	u	n	x	n	x
C=CCc1c(C)nc2nc(SCC(=O)Nc3ccc(OCC)cc3)nn2c1C	x	n	n	x	n	x
Cc1oc2ccc(O)c(CN3CCN(C)CC3)c2c1C(=O)Nc1cccc(Cl)c1C	n	n	n	x	n	x
[C-]#[N+]/C(C#N)=C\c1cc(C(C)(C)C)c(O)c(C(C)(C)C)c1	x	x	x	x	x	n
CCOc1ccc(Nc2oc(-c3ccc(COc4ccccc4C)o3)nc2C#N)cc1	n	n	n	x	-71	x
CC(OC(=O)c1cc(Br)ccc1O)C(=O)NC1(C#N)CCCCC1 (centres undefined)	n	n	n	u	n	x
CCn1c(=O)n(CC)c2cc(N3CCCC3)c(NC(=O)c3cc(Br)ccc3OC)cc21	x	x	u	u	-70	x
CCN(CC)c1ccc(NC(=O)c2cnn3c(C(F)F)cc(-c4ccccc4)nc23)cc1	n	n	n	x	n	x
Oc1ccc(C[C@H]2CNC(=S)N2C[C@H]2CCCN2C[C@H](Cc2ccccc2)N2C[C@H](Cc3ccc(O)cc3)N(CC3CCCCCC3)C2=S)cc1	x	x	n	x	u	x
COc1ccc2cc3c(N)nn(C(=O)c4ccc(F)cc4Cl)c3nc2c1	n	n	n	x	-70	x
CN(C)c1ccc(NC(=O)CN2C(=O)c3ccccc3Sc3ccc(C(=O)N4CCCC4)cc32)cc1	x	n	n	x	n	x
O=c1cc(NS(=O)(=O)c2ccccc2)nc(SCc2ccc(Cl)cc2)[nH]1	u	n	n	u	n	n
COc1ccccc1C1CN(Cc2cn(C)nc2C)Cc2ccccc2O1 (centres undefined)	x	x	n	x	x	x
COc1ccc(/C=N\NC(=O)COc2ccc(C(C)(C)C)cc2)cc1Cn1nc(C)cc1C	u	2.2µM	u	n	n	n
COC(=O)C(C(=O)OC)C(Cc1cc(F)cc(F)c1F)NC=O (centres undefined)	x	x	x	x	x	n
SMILES	MARV entry inh	LASV entry inh	FMDV antiviral	HCV inh	HCMV inh	FBPA Giardia inh
CCC(CO)Nc1nc2ccc(Cl)cc2c2ccccc12 (centres undefined)	u	u	n	4µM	u	n
OC1CCN(Cc2ccc3c(c2)CN(C/C=C/c2ccco2)CCO3)CC1	x	x	n	x	x	x
CCOC(=O)c1c(C)[nH]c(-c2csc(N)n2)c1C	u	u	n	u	-81	u
CCN1CCN(C(=S)Nc2ccc3nc(N4CCN(CC)CC4)cc(C)c3c2)CC1	u	u	n	12.6µM	n	n
O=C(OCC1OC(n2cnc3c(N(C(=O)c4ccccc4)C(=O)c4ccccc4)ncnc32)C(O)C1F)c1ccccc1 (centres undefined)	n	13µM	n	n	n	n
Cc1nn(-c2ccccc2)c2sc(C(=O)O)cc12	n	n	n	n	n	u
CCN(CC)C(=O)CSC1=C(C#N)C(c2cccs2)C=C(C)N1 (centres undefined)	7.9µM	u	n	n	n	n
Cc1ccccc1N1C(=O)c2cc(S(N)(=O)=O)c(Cl)cc2N[C@H]1C	x	x	x	x	x	n
CCOc1ccc(Oc2ccccc2NC(=O)CCc2nc3ccccc3c(=O)[nH]2)cc1	x	x	n	x	n	x
COC(=O)C1=C(C)N(Cc2cccc(C(F)(F)F)c2)C(=NCc2ccc(C(F)(F)F)cc2)NC1c1ccc(F)cc1 (centres undefined)	x	x	x	x	-101	x
Cc1ccn2c(C=O)c(-c3ccc(F)cc3)c(C=O)c2c1	x	x	n	11.2µM	n	n
COc1ccc(Cn2c(SCc3ccc(C)cc3)nc3cc(OC)c(OC)cc3c2=N)cc1Cl	2.82µM	10µM	35.5µM	u	-99.5	n
CCCN1CCN(CCCNC(=O)c2cc3c(=O)[nH]c4ccc(C)cc4c3s2)CC1	u	n	n	u	-101	n
COc1ccc(C(C)(C)C)cc1NC(=O)c1[nH]c(C)c(C(C)=O)c1C	10µM	11µM	n	u	n	n
CC(NC(=O)c1cc(F)ccc1F)c1nnc2n1CCN(Cc1ccccc1O)CC2 (centres undefined)	x	x	n	x	x	x
COc1cc2c(cc1NC(=O)CCC(=O)O)oc1ccccc12	n	n	n	u	n	n
CCOC(=O)c1noc2ncnc(N3CCN(c4cccc(Cl)c4)CC3)c12	x	n	n	x	n	x
CCO[C@H]1OC(C(=O)NCc2nc3ccccc3[nH]2)=C[C@@H](C)[C@@H]1CCCO	x	x	n	u	-62	n
Cc1ccc2nc(Nc3nc(-c4ccccc4)cc(=O)[nH]3)nc(C)c2c1	u	n	n	u	-67.3	n
O=C(/C=C/c1ccco1)Nc1ccc(Cl)c(-c2nc3cc(Cl)ccc3o2)c1	x	n	n	x	n	x
CN(c1ccc(F)cc1)S(=O)(=O)c1ccc(Cl)c(C(=O)NCC2(N3CCOCC3)CCCCC2)c1	u	u	u	11.2µM	n	x
FC(F)(F)c1ccc(CN2C[C@@H]3C(c4ccc(C(F)(F)F)cc4)C4(c5cccnc5)CC3(C4)[C@H]2c2ccccc2)cc1 (some centres undefined)	x	x	u	n	-73	n
N#CCCn1c(=O)c(-c2ccccc2)nc2cnc(N3CCOCC3)nc21	x	x	n	x	x	n
CC(C)(C)OC(=O)N(CCc1ccccc1)Cc1ccc(OCc2cccc(NC(=O)/C=C/c3ccccc3)c2)cc1	x	x	n	n	n	x
COc1ccccc1CN(C)C(=O)c1cc(C)nc2ccccc12	11µM	n	n	n	n	n
CCOC(=O)c1cccc(NC(=O)C2CCN(S(=O)(=O)c3ccc4c(c3)oc(=O)n4C)CC2)c1	n	n	n	x	-103.3	x
CN(C)c1ccc(-c2nc(-c3cccs3)c(-c3cccs3)[nH]2)cc1	n	u	n	x	n	x
COc1cccc(-c2cc3nc(-c4ccccc4)cc(N4CCN(C(=O)c5ccoc5)CC4)n3n2)c1	x	x	32µM	x	-104	x
COc1cc(S(=O)(=O)NCc2ccncc2)ccc1Br	u	u	n	u	-69.8	n
CCn1cc(C2=NCC(C)O2)c2ccccc21 (centres undefined)	n	n	n	14µM	n	n
